# Reference: PubChem BioAssay (NCATS)
# Records with an inconclusive call do not appear. A call without a number means that no potency is given here. Calls of active or inactive are those of the source. Unless noted, calls follow the shape of the dose curve; as a rule, active = well fitted curve in the direction sought with a large enough effect; inconclusive = small, poorly fitted or top-dose-only effect, or another doubt; inactive = no such curve, though single readings can be large; an effect the other way counts as inactive or inconclusive. Bridge positions count the residues as written; N and C are the ends. Square brackets hold non-standard residues; d marks the D form. Peptide text beside a SMILES is read from it. * marks the point of attachment. Ileψ(thiazoline)Cys = CC[C@H](C)[C@H](N)C1=N[C@H](C(=O)*)CS1; d(aIle) = CC[C@H](C)[C@@H](N)C(=O)O; dOrn = NCCC[C@@H](N)C(=O)O
# How the values were obtained:
# [1] = AP1 Signaling Pathway (AID 357; active = well fitted curve in either direction with a large enough effect, not every such curve was filed as active;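 also: ME-180 reporter cells stimulated with EGF at its EC50 level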)
# Method in brief: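 First, ME-180 AP-1-bla cells were cultured overnight at 37 °C in low-serum Opti-MEM. Next, titrated compounds with EC50 EGF were incubated 5 hours. Finally, CCF4 was added for 2.5 hours and the 460/530 nm ratio recorded.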
# [2] = NFAT Signaling Pathway (AID 444; active = well fitted curve in either direction with a large enough effect, not every such curve was filed as active;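 also: carbachol stimulus at about its EC50 of 1 µM final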); settings: Jurkat NFAT-bla M1, carbachol, beta-lactamase ratio, 5 h; at 17.2 µM (top of the series) unless noted
# Method in brief: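 Read-out: CCF4 FRET ratio (460 nm/530 nm) after 1 h RT dye loading, used for %activity and AC50 from titration series. Cells: Jurkat NFAT-β-lactamase/M1 line, treated with compound plus 1 uM carbachol for 5 h, 37 °C.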
# [3] = Stat Signaling Pathway (AID 446; active = well fitted curve in either direction with a large enough effect, not every such curve was filed as active;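 also: ME-180 cervical cancer cells given 40 pM IL-6 alongside compound; SIE-controlled beta-lactamase reporter measured as 460/530 nm FRET emission ratio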)
# Method in brief: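 Emission at 460 and 530 nm (excitation 405 nm) reports SIE-controlled beta-lactamase in ME-180 cells. Cells received compound with 40 pM IL-6 for 5 hrs at 37 C; data scaled between 300 pM IL-6 and 125 nM JAK-inhibitor controls.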
# [4] = target: Mitogen-activated protein kinase 10 (Mus musculus) (UniProt Q61831); assay: JNK3 AlphaScreen Assay (AID 530; active = well fitted curve in either direction with a large enough effect, not every such curve was filed as active;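 also: kinase came from lysate of stimulated human HepG2 cells; signal reports phosphorylation of biotinylated GST-cJun 1-79 at Ser73 with 10 µM ATP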)
# Method in brief: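 Kinase buffer: 20 mM Tris-HCl pH 7.6, 10 mM MgCl2, 1 mM DTT, 0.1 mM Na3VO4, 0.01% Tween-20; ATP 10 uM. Substrate biotin-GST-cJun(1-79), enzyme from activated HepG2 lysates. Detection by Ser73 phospho-antibody AlphaScreen.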
# [5] = target: 3',5'-cyclic-AMP phosphodiesterase 4B (Homo sapiens) (UniProt Q07343); assay: qHTS Assay for Inhibitors of PDE-IV (AID 607; active = well fitted activation curve with a large enough effect in the main read-out, with a control signal flat, not every such curve was filed as active)
# Method in brief: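 The readout is membrane depolarisation from a cAMP-sensing CNG channel, detected with a potential dye at ex 535/em 590. Cells were HEK293-derived (endogenous PDE-IV) at 1000 cells/well, titrated up to 22.9 uM final.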
# [6] = qHTS Assay for Lipid Storage Modulators (AID 1519; calls by dose curve); settings: Drosophila S3 cells, BODIPY lipid droplet/cell ratio, laser cytometry, cells loaded with oleic acid; for activity change, negative = inhibition: at 25.7 µM (top of the series)
# Method in brief: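 Cells seeded at 5,000 per well were treated with compounds over a concentration series and loaded with oleic acid (400 uM, as added). Lipid droplet fluorescence (488 nm excitation, 500-530 nm channel) was read by laser-scanning cytometry and normalized to 20 uM Triacsin C.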
# [7] = target: Ubiquitin carboxyl-terminal hydrolase 1 (Homo sapiens) (UniProt O94782); assay: Inhibitors of USP1/UAF1: Pilot qHTS (AID 504865);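 also: rhodamine fluorescence freed from ubiquitin-rhodamine substrate followed over time; top concentration of the series differs between compounds; nearly all actives have a fitted effect of over 35% in size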
# Method in brief: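 USP1/UAF1 complex (1nM) preincubated with compound 15 min at room temperature, then Ub-Rho substrate (150nM final) added. Fluorescence read kinetically at 480/540 nm, 6 reads every 60 seconds. Buffer: 50mM HEPES pH 7.8, 0.5mM EDTA, 0.1 mg/ml BSA, 1mM TCEP, 0.01% Tween-20.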
# [8] = target: Luciferin 4-monooxygenase (Photinus pyralis) (UniProt P08659); assay: Biochemical firefly luciferase enzyme assay for NPC (AID 624030);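 also: purified P. pyralis luciferase at 10 nM with luciferin and ATP substrate; nearly all actives have a fitted effect of over 70% in size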
# Method in brief: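 Direct inhibition of firefly luciferase enzyme (10 nM final, 50 mM Tris Acetate) assessed by luminescence within 5 minutes. Percent activity scaled between DMSO and PTC124 positive control, with concentration-effect curves classified by fit quality and response.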
# [9] = S16 Schwann cell PMP22 intronic element firefly luciferase assay (AID 624032); also: nearly all actives have a fitted effect of over 30% in size
# Method in brief: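 Luciferase reporter of PMP22 intronic-element expression in stably transfected S16 rat Schwann cells, read by ONE-Glo luminescence after 24 h compound exposure at 37 C. Activity scaled between DMSO (0%) and positive-control PTC124; concentration-effect curves quality-classified.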
# [10] = qHTS profiling for inhibitors of Plasmodium falciparum proliferation (AID 504749); also: nearly all actives have a fitted effect of over 60% in size; settings: P. falciparum in erythrocytes, SYBR Green DNA, 72 h, at 12.8 µM (top of the series)
# Method in brief: (§1)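 In a 72 h erythrocytic culture (37 C, humidified, 5% CO2) at 2.5% hematocrit and 0.3% starting parasitemia, compounds were tested; SYBR Green I in detergent lysis buffer stained parasite DNA overnight.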
# AS120 = assay: as above; settings: P. falciparum in erythrocytes, SYBR Green DNA, 72 h; series mostly up to 12.8 µM
# Method in brief: as §1
# C2A = assay: as above; settings: P. falciparum in erythrocytes, SYBR Green DNA, 72 h; series mostly up to 12.8 µM
# Method in brief: as §1
# CP238 = assay: as above; settings: P. falciparum in erythrocytes, SYBR Green DNA, 72 h; series mostly up to 12.8 µM
# Method in brief: as §1
# CP250 = assay: as above; settings: P. falciparum in erythrocytes, SYBR Green DNA, 72 h; series mostly up to 12.8 µM
# Method in brief: as §1
# CP252 = assay: as above; settings: P. falciparum in erythrocytes, SYBR Green DNA, 72 h; series mostly up to 12.8 µM
# Method in brief: as §1
# HB3 = assay: as above; settings: P. falciparum in erythrocytes, SYBR Green DNA, 72 h; series mostly up to 12.8 µM
# Method in brief: as §1
# [11] = target: Glucocorticoid receptor (Homo sapiens) (UniProt P04150); assay: GR-GFP Redistribution (AID 450;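 active = compounds whose dose series gives a full or clear partial fitted curve of increased nuclear translocation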; also: potency is read from the fitted curve at half-maximal effect); settings: U2OS GR-GFP nuclear translocation, laser cytometry, 2 h
# [12] = target: Glucocorticoid receptor (Homo sapiens) (UniProt P04150); assay: GR-EFC Redistribution (AID 451; calls by dose curve; also: potency is read from the fitted curve at half-maximal effect); settings: CHO-K1 GR-EFC translocation, beta-gal luminescence, 2 h
# Method in brief: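 Translocation of GR-ED fusion to nuclear EA restores b-gal, read by luminescence after 1 h room-temperature detection. Engineered CHO-K1 biosensor cells, 1,000/well, exposed 2 h at 37 C to titrations up to 46 uM final.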
# [13] = target: ATP-dependent 6-phosphofructokinase (Trypanosoma brucei brucei) (UniProt O15648); assay: qHTS Assay to Find Inhibitors of T. brucei phosphofructokinase: hit validation (AID 492961);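 also: luminescence reports ADP formed as PFK phosphorylates fructose-6-phosphate with ATP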
# Method in brief: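 In this biochemical qHTS validation, titrated compounds were tested against 1.25 nM PFK with 0.1 mM ATP and 0.5 mM F6P. Percent activity came from controls lacking or containing enzyme.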
# SC27B = assay: qHTS profiling for inhibitors of Plasmodium falciparum proliferation (AID 504749); also: nearly all actives have a fitted effect of over 60% in size; settings: P. falciparum in erythrocytes, SYBR Green DNA, 72 h; series mostly up to 12.8 µM
# Method in brief: as §1
# [14] = measured here: cell count channel max response
# [15] = measured here: lipid channel max response
# Chain of ATP-dependent 6-phosphofructokinase (Trypanosoma brucei brucei) (O15648 whole entry, looked up): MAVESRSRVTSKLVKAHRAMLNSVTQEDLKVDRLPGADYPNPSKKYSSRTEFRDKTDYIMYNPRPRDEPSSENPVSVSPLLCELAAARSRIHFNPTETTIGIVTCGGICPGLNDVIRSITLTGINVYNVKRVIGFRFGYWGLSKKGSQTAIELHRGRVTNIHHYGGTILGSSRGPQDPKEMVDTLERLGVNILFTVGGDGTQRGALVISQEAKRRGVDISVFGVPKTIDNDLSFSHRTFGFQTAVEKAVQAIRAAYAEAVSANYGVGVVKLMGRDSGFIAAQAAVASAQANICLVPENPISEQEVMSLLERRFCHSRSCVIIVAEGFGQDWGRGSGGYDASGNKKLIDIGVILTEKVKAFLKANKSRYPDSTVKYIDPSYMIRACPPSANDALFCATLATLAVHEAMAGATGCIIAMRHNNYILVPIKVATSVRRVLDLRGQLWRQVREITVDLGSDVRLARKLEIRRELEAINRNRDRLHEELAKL
# Chain of Ubiquitin carboxyl-terminal hydrolase 1 (Homo sapiens) (O94782 whole entry, looked up): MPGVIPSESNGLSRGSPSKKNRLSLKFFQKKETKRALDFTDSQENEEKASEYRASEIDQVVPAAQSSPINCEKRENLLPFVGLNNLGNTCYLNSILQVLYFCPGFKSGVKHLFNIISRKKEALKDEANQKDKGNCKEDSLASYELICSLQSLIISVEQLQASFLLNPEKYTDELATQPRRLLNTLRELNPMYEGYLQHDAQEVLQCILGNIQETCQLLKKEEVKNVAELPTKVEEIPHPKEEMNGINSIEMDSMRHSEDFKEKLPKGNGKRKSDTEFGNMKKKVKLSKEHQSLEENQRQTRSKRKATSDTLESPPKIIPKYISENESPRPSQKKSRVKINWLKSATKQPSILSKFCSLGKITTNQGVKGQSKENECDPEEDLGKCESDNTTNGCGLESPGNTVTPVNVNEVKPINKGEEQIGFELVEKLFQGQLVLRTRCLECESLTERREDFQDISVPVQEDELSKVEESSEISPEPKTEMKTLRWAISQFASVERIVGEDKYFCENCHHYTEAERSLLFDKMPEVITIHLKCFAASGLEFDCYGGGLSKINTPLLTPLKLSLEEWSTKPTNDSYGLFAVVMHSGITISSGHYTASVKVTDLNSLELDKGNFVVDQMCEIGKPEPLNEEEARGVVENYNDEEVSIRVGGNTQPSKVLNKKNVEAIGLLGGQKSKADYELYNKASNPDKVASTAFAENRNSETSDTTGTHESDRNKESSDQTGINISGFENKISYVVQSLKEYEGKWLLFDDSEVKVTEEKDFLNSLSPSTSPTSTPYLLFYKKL
# Chain of 3',5'-cyclic-AMP phosphodiesterase 4B (Homo sapiens) (Q07343 whole entry, looked up): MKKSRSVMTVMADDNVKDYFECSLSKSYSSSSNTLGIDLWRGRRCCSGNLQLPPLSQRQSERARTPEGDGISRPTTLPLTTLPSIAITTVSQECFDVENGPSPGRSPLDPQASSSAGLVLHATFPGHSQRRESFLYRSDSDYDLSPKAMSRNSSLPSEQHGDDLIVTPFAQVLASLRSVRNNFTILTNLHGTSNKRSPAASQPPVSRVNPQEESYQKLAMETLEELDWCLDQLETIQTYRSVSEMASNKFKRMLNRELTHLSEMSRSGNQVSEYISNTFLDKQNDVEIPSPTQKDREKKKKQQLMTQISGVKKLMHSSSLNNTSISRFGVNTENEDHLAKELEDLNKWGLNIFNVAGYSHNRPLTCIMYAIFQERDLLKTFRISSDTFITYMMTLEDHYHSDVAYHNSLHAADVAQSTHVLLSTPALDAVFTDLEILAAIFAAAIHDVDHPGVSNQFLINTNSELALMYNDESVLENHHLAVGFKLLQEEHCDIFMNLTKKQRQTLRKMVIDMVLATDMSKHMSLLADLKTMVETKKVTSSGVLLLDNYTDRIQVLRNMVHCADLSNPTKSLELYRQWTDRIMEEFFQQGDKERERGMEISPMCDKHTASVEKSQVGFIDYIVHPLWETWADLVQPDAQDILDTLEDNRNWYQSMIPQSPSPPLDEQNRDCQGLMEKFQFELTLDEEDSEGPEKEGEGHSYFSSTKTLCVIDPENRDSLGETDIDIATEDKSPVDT
# Chain of Luciferin 4-monooxygenase (Photinus pyralis) (P08659 whole entry, looked up): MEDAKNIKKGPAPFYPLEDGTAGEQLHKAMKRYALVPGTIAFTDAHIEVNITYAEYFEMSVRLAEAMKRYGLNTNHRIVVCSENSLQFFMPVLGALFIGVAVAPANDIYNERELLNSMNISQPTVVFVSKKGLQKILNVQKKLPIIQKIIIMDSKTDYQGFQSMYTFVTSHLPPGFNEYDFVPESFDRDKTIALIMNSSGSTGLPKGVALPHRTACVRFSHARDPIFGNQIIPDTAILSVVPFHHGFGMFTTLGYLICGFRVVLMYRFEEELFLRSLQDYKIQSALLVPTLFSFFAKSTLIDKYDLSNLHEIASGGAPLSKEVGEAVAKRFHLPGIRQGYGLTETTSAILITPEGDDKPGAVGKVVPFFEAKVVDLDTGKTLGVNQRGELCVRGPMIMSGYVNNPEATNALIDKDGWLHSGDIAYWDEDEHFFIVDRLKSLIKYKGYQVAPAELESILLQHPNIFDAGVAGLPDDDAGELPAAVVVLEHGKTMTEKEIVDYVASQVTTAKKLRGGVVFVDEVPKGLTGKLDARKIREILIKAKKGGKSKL
# Chain of Glucocorticoid receptor (Homo sapiens) (P04150 whole entry, looked up, the tested form may be a part): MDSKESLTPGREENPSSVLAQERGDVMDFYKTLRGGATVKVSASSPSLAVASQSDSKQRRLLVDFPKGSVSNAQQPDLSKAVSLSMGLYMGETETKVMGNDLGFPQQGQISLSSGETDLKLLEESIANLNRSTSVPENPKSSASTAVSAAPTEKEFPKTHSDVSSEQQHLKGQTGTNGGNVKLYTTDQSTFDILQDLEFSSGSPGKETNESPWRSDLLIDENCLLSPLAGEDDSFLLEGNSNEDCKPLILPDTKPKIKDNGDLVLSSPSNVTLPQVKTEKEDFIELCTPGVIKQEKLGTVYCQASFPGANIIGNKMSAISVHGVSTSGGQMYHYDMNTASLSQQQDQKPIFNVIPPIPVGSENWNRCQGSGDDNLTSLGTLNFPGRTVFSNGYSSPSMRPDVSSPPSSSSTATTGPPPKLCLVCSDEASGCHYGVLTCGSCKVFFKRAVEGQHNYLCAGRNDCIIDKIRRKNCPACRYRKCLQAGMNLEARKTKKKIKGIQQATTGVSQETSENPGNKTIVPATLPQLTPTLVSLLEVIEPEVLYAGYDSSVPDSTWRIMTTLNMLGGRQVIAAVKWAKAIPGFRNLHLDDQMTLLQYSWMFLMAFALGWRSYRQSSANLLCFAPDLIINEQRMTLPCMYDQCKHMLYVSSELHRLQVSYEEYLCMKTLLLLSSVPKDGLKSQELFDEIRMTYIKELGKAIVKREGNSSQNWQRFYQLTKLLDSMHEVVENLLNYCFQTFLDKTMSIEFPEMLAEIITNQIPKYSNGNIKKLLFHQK
compound,measurement,setting,value
CC[C@H](C)[C@H](N)C1=N[C@H](C(=O)N[C@@H](CC(C)C)C(=O)N[C@@H](CCC(=O)O)C(=O)N[C@@H](C(=O)N[C@H]2CCCCNC(=O)[C@@H](CC(N)=O)NC(=O)[C@@H](CC(=O)O)NC(=O)[C@@H](Cc3cnc[nH]3)NC(=O)[C@@H](Cc3ccccc3)NC(=O)[C@@H]([C@@H](C)CC)NC(=O)[C@@H](CCCN)NC2=O)[C@@H](C)CC)CS1 ({Ileψ(thiazoline)Cys}-LE[d(aIle)]K[dOrn][d(aIle)][dF][dH][dD][dN]; lactam 4-C),outcome,[1],inactive
same,"activity change, negative = inhibition",[2],1.53% (inactive)
same,outcome,[3],inactive
same,Potency,[4],inactive
same,outcome,[5],inactive
same,"activity change, negative = inhibition",[6],-0.807% (inactive)
same,max response,[6]; [14],-6.25%
same,max response,[6]; [15],-6.65%
same,Potency,[7],inactive
same,Potency,[8],inactive
same,Potency,[9],inactive
same,"activity, negative = inhibition",[10]; parasite line A,0.552% (inactive)
same,"activity, negative = inhibition",[10]; parasite line B,7.07% (inactive)
same,Potency,AS120,inactive
same,Potency,C2A,inactive
same,Potency,CP238,inactive
same,Potency,CP250,inactive
same,Potency,CP252,inactive
same,Potency,HB3,inactive
CC[C@](C)(CN(C)C)OC(=O)c1ccccc1,outcome,[1],inactive
same,outcome,[3],inactive
same,Potency,[11],> 20.6 µM (inactive)
same,Potency,[12],> 20.6 µM (inactive)
same,Potency,[4],inactive
same,outcome,[5],inactive
same,"activity change, negative = inhibition",[6],-5.12% (inactive)
same,max response,[6]; [14],-9.58%
same,max response,[6]; [15],-16.2%
same,outcome,[13],inactive
same,Potency,[7],inactive
same,Potency,[8],inactive
same,Potency,[9],inactive
same,"activity, negative = inhibition",[10]; parasite line A,5.48% (inactive)
same,"activity, negative = inhibition",[10]; parasite line B,4.88% (inactive)
same,Potency,AS120,inactive
same,Potency,C2A,inactive
same,Potency,CP238,inactive
same,Potency,CP250,inactive
same,Potency,CP252,inactive
same,Potency,HB3,inactive
same,Potency,SC27B,inactive
Cc1cccc(CN2CCN([C@@H](c3ccccc3)c3ccc(Cl)cc3)CC2)c1,outcome,[1],inactive
same,outcome,[3],inactive
same,Potency,[11],> 20.6 µM (inactive)
same,Potency,[12],> 20.6 µM (inactive)
same,Potency,[4],inactive
same,outcome,[5],inactive
same,"activity change, negative = inhibition",[6],-11.4% (inactive)
same,max response,[6]; [14],-11.7%
same,max response,[6]; [15],-24.7%
same,outcome,[13],inactive
same,Potency,[8],inactive
same,Potency,[9],inactive
same,Potency,C2A,inactive
same,Potency,CP238,inactive
same,Potency,CP252,inactive
Cc1ccsc1/C=C\C1=NCCCN1C,outcome,[1],inactive
same,outcome,[3],inactive
same,Potency,[11],> 20.6 µM (inactive)
same,Potency,[12],> 20.6 µM (inactive)
same,Potency,[4],inactive
same,outcome,[5],inactive
same,"activity change, negative = inhibition",[6],-1.64% (inactive)
same,max response,[6]; [14],-9.18%
same,max response,[6]; [15],-10.2%
same,outcome,[13],inactive
same,Potency,[8],inactive
same,Potency,[9],inactive
same,"activity, negative = inhibition",[10]; parasite line A,10.5% (inactive)
same,"activity, negative = inhibition",[10]; parasite line B,9.61% (inactive)
same,Potency,AS120,inactive
same,Potency,C2A,inactive
same,Potency,CP238,inactive
same,Potency,CP250,inactive
same,Potency,CP252,inactive
same,Potency,HB3,inactive
same,Potency,SC27B,inactive
Cc1onc(-c2ccccc2Cl)c1C(=O)N[C@H]1C(=O)N2[C@H]1SC(C)(C)[C@H]2C(=O)O,outcome,[1],inactive
same,outcome,[3],inactive
same,Potency,[11],> 20.6 µM (inactive)
same,Potency,[12],> 20.6 µM (inactive)
same,Potency,[4],inactive
same,outcome,[5],inactive
same,"activity change, negative = inhibition",[6],-0.309% (inactive)
same,max response,[6]; [14],6.25%
same,max response,[6]; [15],7.41%
same,outcome,[13],inactive
same,Potency,[7],inactive
same,Potency,[8],inactive
same,"activity, negative = inhibition",[10]; parasite line A,10.5% (inactive)
same,"activity, negative = inhibition",[10]; parasite line B,7.79% (inactive)
same,Potency,AS120,inactive
same,Potency,C2A,inactive
same,Potency,CP238,inactive
same,Potency,CP250,inactive
same,Potency,CP252,inactive
same,Potency,HB3,inactive
same,Potency,SC27B,inactive
OCCOCCN1CCN([C@@H](c2ccccc2)c2ccc(Cl)cc2)CC1,outcome,[1],inactive
same,outcome,[3],inactive
same,Potency,[4],inactive
same,outcome,[5],inactive
same,"activity change, negative = inhibition",[6],-0.885% (inactive)
same,max response,[6]; [14],8.41%
same,max response,[6]; [15],6.93%
same,Potency,[7],inactive
C[C@H](CCC(=O)O)[C@H]1CC[C@@H]2[C@H]3[C@@H](CC[C@@]21C)[C@]1(C)CC[C@H](O)C[C@@H]1C[C@@H]3O,outcome,[1],inactive
same,"activity change, negative = inhibition",[2],-6.74% (inactive)
same,outcome,[3],inactive
same,Potency,[4],inactive
same,outcome,[5],inactive
same,"activity change, negative = inhibition",[6],0.999% (inactive)
same,max response,[6]; [14],-6.52%
same,max response,[6]; [15],-4.97%
same,Potency,[7],inactive
